# Results published in PubChem BioAssay AID2320 (National Center for Advancing Translational Sciences (NCATS), 2010).
# Records with an inconclusive call do not appear. A number with no mark means an inactive call. Active and inactive are the calls of the source. Calls come from the whole dose curve.
# Test: A qHTS for Small Molecule Inhibitors of Shiga Toxin (Confirmatory); note: nearly all actives have a fitted effect of over 75% in size; for activity, positive = inhibition of toxin: 0% is about no effect
# Conditions: Cell-based Shiga toxin protection reporter assay; series mostly up to 38.3 µM; activity, positive = inhibition of toxin: at the top concentration
# Potency is the fitted concentration of half-maximal effect.
SMILES,Potency,"activity, positive = inhibition of toxin [%]"
C/C1=C\[C@@H](O)C(C(C)C)C(OC(=O)c2ccc(O)cc2)C/C(C)=C/CC1 (stereo partly drawn),17.9 µM (active),–
CC(=O)c1cccc(N2C(=O)C3C4CCC(C4=C(C)C)C3C2=O)c1 (stereo not drawn),–,-18.1
O=C(O)Cc1ccc2oc(-c3ccccn3)nc2c1,12.6 µM (active),–
Cc1cnc(NC(=O)c2c(Cl)cnn2C)s1,–,24.6
COc1ccc(-c2cnc[nH]2)cc1,–,15.5
Cc1sc(NC(=O)COc2cccc(-n3cnnn3)c2)c(C#N)c1C,–,2.39
Cc1ccc(CSc2nnc(CCCCCNC(=O)OC(C)(C)C)o2)cc1,–,6.27
Cc1nonc1OCCCNc1ccc([N+](=O)[O-])cc1Cl,12.6 µM (active),–
Nc1nc(-c2nn(Cc3ccccc3F)c3ncccc23)ncc1C1CC1,–,13.7
COc1ccccc1C(=O)Nc1nnc(SCC(=O)Nc2ccc3c(c2)oc2ccccc23)s1,3.18 µM (active),–
O=C1NC(=Nc2ccc(O)cc2)S/C1=C\C=C\c1ccco1,0.634 µM (active),–
Cc1cccc(N2CCN(C(=O)Cc3ccc(Br)cc3)CC2)c1C,14.2 µM (active),–
Cc1ccc(C(=O)CSc2nnnn2C(C)C)c(C)c1,0.449 µM (active),–
COc1ccc(NC(=O)c2c(Cl)n(C)c3ccccc23)cc1,11.3 µM (active),–
Cc1nn(-c2ccc(C(=O)O)cc2)c2c1C(=O)CC(C)(C)C2,–,-21.4
COc1ccc(C(=O)CSc2nnc(C(CO)NC(=O)c3ccc(OC)cc3)n2C)cc1 (stereo not drawn),–,-22.9
CC(OC(=O)c1ccc2c(=O)n3c(nc2c1)CCC3)C(N)=O (stereo not drawn),–,-47.4
O=C(/C=C/c1cn(CC(O)CN2CCCCC2)c2ccccc12)c1cccs1 (stereo not drawn),–,-20.1
Cc1cc(C(=O)COC(=O)C2CC2)c(C)n1-c1ccc(F)cc1,4 µM (active),–

SMILES,Potency,"activity, positive = inhibition of toxin [%]"
O=C(Cn1cnc2cc([N+](=O)[O-])ccc2c1=O)NCc1ccc(Cl)cc1,–,-17.9
Cc1ccc(C)n1-c1ccc(NC(=O)c2ccccc2)cc1,15.9 µM (active),–
CC(=O)c1ccc(N2CCN(C(=O)c3ccc4nc[nH]c4c3)CC2)cc1,–,21.4
COCCCNC(=O)c1cn(C)c(=O)c2c1c1ccccc1n2C,–,-30.2
COC(=O)c1ccc(C)c(NC(=O)CCSc2ccc(Cl)cc2)c1,–,-30.1
CC(=O)Nc1cccc(NC(=O)CSc2nc3ccccc3o2)c1,–,-0.494
CCc1nc2ccccc2c(=O)n1NCCc1ccccc1,–,30.6
O=C(Cc1cccs1)Nc1ccc(-c2nnc(-c3ccco3)o2)cc1,4 µM (active),–
Cc1cc(C)nc(SCC(=O)Nc2cc(C)on2)n1,–,-32.1
CCOC(=O)c1cnc2c(-c3cccc(Br)c3)cnn2c1C,3.56 µM (active),–
NC(=O)C1CCN(C(=O)C2c3ccccc3C(=O)N3CCc4ccccc4C23)CC1 (stereo not drawn),–,-53.8
CSc1nc(SCCO)c2sc3nc(-c4ccco4)c4c(c3c2n1)CC(C)(C)OC4,–,24.5
O=c1cc(-c2cccc(F)c2)[nH]c2ccc(Cl)cc12,–,-10.8
CC1Cc2ccccc2N1Cc1cc(=O)n2ccsc2n1 (stereo not drawn),–,-26.7
CC1CCCC(C)N1C(=O)Cn1nnc(-c2ccccc2)n1 (stereo not drawn),–,9.73
Cc1cc(C)c2c(n1)SCC(=O)N2CC(=O)Nc1ccc(C)c(C)c1,0.449 µM (active),–
CC(=O)N[C@@H](Cc1c[nH]c2ccccc12)C(=O)OCC(=O)Nc1ccc(Cl)c(S(=O)(=O)N(C)C)c1,–,17.4
c1cc2c(cc1Cn1cnnn1)OCO2,–,-16
CCC(C)C1C(C#N)=C(N)OC2=C1C(=O)CC(C)(C)C2 (stereo not drawn),–,15.3
